Results filed as inconclusive are left out. Unmarked numbers belong to inactive results. Calls of active or inactive are those of the source. Unless noted, the call rests on the fitted dose curve; in most records, active means well fitted curve in either direction with a large enough effect (not every such curve was filed as active); inconclusive means small, poorly fitted or top-dose-only effect, or another doubt; inactive means flat fitted curve, though single readings scatter.
Experiment: Cell Viability - SK-N-SH (AID 435; calls by dose curve;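 further: potency means the concentration at half of the fitted maximal effect; compound exposure lasted 40 h at 37 °C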)
Conditions: SK-N-SH neuroblastoma cell viability qHTS
Outline: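 CellTiter-Glo ATP luminescence, 20 min RT read; cells pre-plated 5 hr, compound 40 hr at 37 °C, 1500 cells/well, complete medium. Normalized DMSO = 0, 100 uM tamoxifen = 100% inhibition; Hill-fit AC50.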

Question: For `Oc1ccc2cc(SSc3ccc4cc(O)ccc4c3)ccc2c1`, which Potency is on record?
Answer: 42.5 µM (active)

Question: Which Potency does the source give for `Nc1ccc2cc3ccccc3cc2c1` here?
Answer: > 92 µM

Question: Which Potency does the source give for `CN(C)c1ccc(C2(c3ccc(N(C)C)cc3)OC(=O)c3cc(N(C)C)ccc32)cc1` here?
Answer: > 92 µM

Question: Which Potency does the source give for `Cc1cc(Nc2ccc(O)cc2)ccc1N` here?
Answer: 87 µM (active)

Question: With `CO[C@H]1/C=C/O[C@@]2(C)Oc3c(C)c(O)c4c(O)c(c5c(c4c3C2=O)NC2(CCN(CC(C)C)CC2)N=5)=NC(=O)/C(C)=C\C=C\[C@H](C)[C@H](O)[C@@H](C)[C@@H](O)[C@@H](C)[C@H](OC(C)=O)[C@@H]1C` as the compound, how does the Potency read?
Answer: > 92 µM

Question: For `Cc1cc(O)c(C(C)(C)C)cc1Sc1cc(C(C)(C)C)c(O)cc1C`, which Potency is on record?
Answer: 23 µM (active)

Question: Which Potency does the source give for `C=C(C)c1ccccc1` here?
Answer: > 92 µM

Question: For `O=C1OC2(c3cc(Br)c(O)c(Br)c3Oc3c2cc(Br)c(O)c3Br)c2c(Cl)c(Cl)c(Cl)c(Cl)c21`, which Potency is on record?
Answer: > 92 µM

Question: Which Potency does the source give for `c1cc(OCC2CO2)cc(OCC2CO2)c1` (stereo not drawn) here?
Answer: 9.23 µM (active)

Question: With `ClC1=C(Cl)C(Cl)(Cl)C(Cl)=C1Cl` as the compound, how does the Potency read?
Answer: > 92 µM

Question: For `C=CC(=O)OCCOCCOC(=O)C=C`, which Potency is on record?
Answer: 22.7 µM (active)

Question: Which Potency does the source give for `O=C1OC(O)C(C(Cl)Cl)=C1Cl` (stereo not drawn) here?
Answer: 30.2 µM (active)

Question: For `CNc1ccc(O)cc1`, which Potency is on record?
Answer: 23.5 µM (active)

Question: For `CC(=O)Nc1ccc(C(=O)CCl)cc1`, which Potency is on record?
Answer: 15.6 µM (active)

Question: Which Potency does the source give for `CCC(C)Nc1ccc(NC(C)CC)cc1` (stereo not drawn) here?
Answer: 8.73 µM (active)

Question: For `O=C=Nc1ccc(Cc2ccc(N=C=O)cc2)cc1`, which Potency is on record?
Answer: > 92 µM

Question: For `c1ccc2c(c1)ccc1cc3c(ccc4ccccc43)cc12`, which Potency is on record?
Answer: > 92 µM

Question: Which Potency does the source give for `CC/C(=C(\c1ccccc1)c1ccc(OCCN(C)C)cc1)c1ccc(O)cc1` here?
Answer: 34.3 µM (active)

Question: With `c1ccc2c(c1)-c1cccc3c1c-2cc1ccccc13` as the compound, how does the Potency read?
Answer: > 92 µM

Question: Which Potency does the source give for `O=[N+]([O-])c1cc([N+](=O)[O-])c2ccc(S(=O)(=O)O)cc2c1O` here?
Answer: > 92 µM

Question: Which Potency does the source give for `O=Cc1ccc(Cl)c(Cl)c1` here?
Answer: > 92 µM

Experiment: NFAT Signaling Pathway (AID 444);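 further: carbachol stimulus at about its EC50 of 1 µM final; on the % scale 0 is the no-effect control and ±100 the full control effect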
Conditions: Jurkat NFAT-bla M1, carbachol, beta-lactamase ratio, 5 h; at 17.2 µM (top of the series) unless noted
Outline: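 Read-out: CCF4 FRET ratio (460 nm/530 nm) after 1 h RT dye loading, used for %activity and AC50 from titration series. Cells: Jurkat NFAT-β-lactamase/M1 line, treated with compound plus 1 uM carbachol for 5 h, 37 °C.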

Question: With `Cc1ccc(-n2ncc3c(NCc4ccc5c(c4)OCO5)ncnc32)c(C)c1` as the compound, how does the activity change, negative = inhibition read?
Answer: 8.44%

Question: With `COCCOC(=O)c1c(C)oc2ccc(OC(=O)COc3c(F)c(F)c(F)c(F)c3F)cc12` as the compound, how does the activity change, negative = inhibition read?
Answer: -2.9%

Question: For `Cn1c(Cl)nc2c1c(=O)n(Cc1cccc(Br)c1)c(=O)n2C`, which activity change, negative = inhibition is on record?
Answer: -23.7%

Question: Which activity change, negative = inhibition does the source give for `Cc1sc(-n2c(C)cc(/C=N/n3cnnc3)c2C)c(C#N)c1C` here?
Answer: -9.91%

Question: With `C=CCOC(=O)C1=C(C)NC(SCC(=O)N(CC)CC)=C(C#N)C1c1ccccc1` (stereo not drawn) as the compound, how does the activity change, negative = inhibition read?
Answer: 2.35%

Question: Which activity change, negative = inhibition does the source give for `CCOC(=O)CSc1nc(N)c2c3c(sc2n1)CCCC3` here?
Answer: -14.4%

Question: With `O=C(O)CSCC(=O)Nc1ccc(S(=O)(=O)N2CCCCC2)cc1` as the compound, how does the activity change, negative = inhibition read?
Answer: 5.47%

Question: With `CC1(C)CC(=O)C(C=NCC(O)c2ccccc2)=C(O)C1` (stereo not drawn) as the compound, how does the activity change, negative = inhibition read?
Answer: -0.832%

Question: Which activity change, negative = inhibition does the source give for `COC(=O)c1sc(NC(=O)c2oc3ccccc3c2C)nc1C` here?
Answer: -8%

Question: Which activity change, negative = inhibition does the source give for `COc1ccc(OCC(O)Cn2c(Nc3cccc(C)c3)nc3c2c(=O)n(C)c(=O)n3C)cc1` (stereo not drawn) here?
Answer: 8.48%

Question: For `Cc1ccc(Cn2ncc3c(N4CCN(c5ccc(C)cc5)CC4)ncnc32)cc1`, which activity change, negative = inhibition is on record?
Answer: -24.6%

Question: With `Nc1nnc(Cc2ccc(Cl)c(Cl)c2)s1` as the compound, how does the activity change, negative = inhibition read?
Answer: 2.08%

Question: With `COc1ccc(C(=O)N/C(N)=N/c2nc3ccccc3o2)cc1` as the compound, how does the activity change, negative = inhibition read?
Answer: -19%

Question: With `C=C(C)CC1N(c2cccc(OC)c2)C(=O)[C@@H]2C(C(=O)O)[C@H]3C=C[C@@]12O3` (stereo partly drawn) as the compound, how does the activity change, negative = inhibition read?
Answer: 5.5%

Question: With `CN(C)C/C(Cl)=C(\Cl)c1ccccc1` as the compound, how does the activity change, negative = inhibition read?
Answer: -119% (active)

Question: Which activity change, negative = inhibition does the source give for `CNC(=O)c1cc2c(ccc3ccccc32)oc1=N` here?
Answer: -5.77%

Experiment: Stat Signaling Pathway (AID 446);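 further: ME-180 cervical cancer cells given 40 pM IL-6 alongside compound; SIE-controlled beta-lactamase reporter measured as 460/530 nm FRET emission ratio; on the % scale 0 is the no-effect control and ±100 the full control effect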
Conditions: ME-180 SIE beta-lactamase reporter, IL-6 stimulated, 5 h; at 17.2 µM (top of the series) unless noted
Outline: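 ME-180 SIE-bla cells; overnight plating; cpd + IL-6 40 pM, 5 h, 37 C; LiveBLAzer 2.5 h RT; 460/530 nm emission ratio. Normalized to 300 pM IL-6 and 125 nM JAK inhibitor controls.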

Question: For `Cc1ccc(-n2ncc3c(NCc4ccc5c(c4)OCO5)ncnc32)c(C)c1`, which activity, negative = inhibition is on record?
Answer: -19.8%

Question: For `COCCOC(=O)c1c(C)oc2ccc(OC(=O)COc3c(F)c(F)c(F)c(F)c3F)cc12`, which activity, negative = inhibition is on record?
Answer: 1.17%

Question: For `Cn1c(Cl)nc2c1c(=O)n(Cc1cccc(Br)c1)c(=O)n2C`, which activity, negative = inhibition is on record?
Answer: 12.7%

Question: Which activity, negative = inhibition does the source give for `Cc1sc(-n2c(C)cc(/C=N/n3cnnc3)c2C)c(C#N)c1C` here?
Answer: -17%

Question: Which activity, negative = inhibition does the source give for `C=CCOC(=O)C1=C(C)NC(SCC(=O)N(CC)CC)=C(C#N)C1c1ccccc1` (stereo not drawn) here?
Answer: -2.74%

Question: Which activity, negative = inhibition does the source give for `CCOC(=O)CSc1nc(N)c2c3c(sc2n1)CCCC3` here?
Answer: -14.2%

Question: With `O=C(O)CSCC(=O)Nc1ccc(S(=O)(=O)N2CCCCC2)cc1` as the compound, how does the activity, negative = inhibition read?
Answer: 23%

Question: Which activity, negative = inhibition does the source give for `CC1(C)CC(=O)C(C=NCC(O)c2ccccc2)=C(O)C1` (stereo not drawn) here?
Answer: 8.79%

Question: For `COC(=O)c1sc(NC(=O)c2oc3ccccc3c2C)nc1C`, which activity, negative = inhibition is on record?
Answer: 18.1%

Question: Which activity, negative = inhibition does the source give for `COc1ccc(OCC(O)Cn2c(Nc3cccc(C)c3)nc3c2c(=O)n(C)c(=O)n3C)cc1` (stereo not drawn) here?
Answer: -15.9%

Question: Which activity, negative = inhibition does the source give for `Cc1ccc(Cn2ncc3c(N4CCN(c5ccc(C)cc5)CC4)ncnc32)cc1` here?
Answer: -13.5%

Question: Which activity, negative = inhibition does the source give for `Nc1nnc(Cc2ccc(Cl)c(Cl)c2)s1` here?
Answer: 4.97%

Question: Which activity, negative = inhibition does the source give for `COc1ccc(C(=O)N/C(N)=N/c2nc3ccccc3o2)cc1` here?
Answer: -5.99%

Question: Which activity, negative = inhibition does the source give for `C=C(C)CC1N(c2cccc(OC)c2)C(=O)[C@@H]2C(C(=O)O)[C@H]3C=C[C@@]12O3` (stereo partly drawn) here?
Answer: 3.15%

Question: For `CN(C)C/C(Cl)=C(\Cl)c1ccccc1`, which activity, negative = inhibition is on record?
Answer: -22.6%

Question: With `CNC(=O)c1cc2c(ccc3ccccc32)oc1=N` as the compound, how does the activity, negative = inhibition read?
Answer: 13.1%

From PubChem BioAssay (NCATS)
